# Compound activity deposited in PubChem BioAssay by National Center for Advancing Translational Sciences (NCATS).
# This is a sample that favours compounds with a hit; in the whole collection about 2.2% have one here.
# ATXN2 expr inh: reduces ATXN2 reporter expression in HEK-293 cells. 0.72% of 360,000 active. AID 1745845. HEK-293 ATXN2-luciferase reporter, luminescence, 24 h. Potency, µM (doses to about 57 µM), usual class: inhibitors; note: nearly all actives have a fitted effect of over 55% in size
#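 qHTS (up to 57 uM final) was run with 24 h compound exposure of reporter cells at 37 °C. Each well was multiplexed: SteadyGlo luminescence measured ATXN2-luciferase expression after a fluorogenic Gly-Phe-AFC viability readout (25 uM final).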
# HepG2 tox: HepG2 cytotoxicity, counter-screen for TGF-b inhibitors | HepG2 CAGA-GFP viability, ATP luminescence, 18 h | Potency, µM (titrated, usually from 46.1 µM), actives largely listed as cytotoxic | 0.76% of 410,000 active
#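 CellTiter-Glo luminescence gave cytotoxicity after 18 hours at 37 degrees C. The cells were HepG2 CAGA-GFP in 1% FBS DMEM, stimulated with 500 pg/mL TGF-beta after compound addition. %Activity was normalised to no-cell wells (complete cell-killing) and DMSO (no toxicity), and curves were fitted and classified.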
# LDHA block: inhibitors of human lactate dehydrogenase A. activity change, % (values are at about 110 or 230 µM). 0.15% of 480,000 active. P00338. purified LDHA, NADH/diaphorase-resazurin fluorescence; stronger effect = lower value; in the data active = activity change below about -30%; inconclusive = mostly about -25% to -30%
#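 Resorufin fluorescence (ex540/em590), read at 0 and 20 min after diaphorase/resazurin addition, reports the NADH left after a 5 min room-temperature reaction of 2 nM human LDH5 with 0.06 mM NADH and 0.2 mM pyruvate.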
# IDH1 R132H inh: blocks human mutant IDH1 R132H enzyme | 0.093% of 390,000 active | IDH1-R132H enzyme, NADPH consumption, diaphorase/resazurin fluorescence | Potency, µM (doses to about 76.6 µM), hits mostly inhibitors; note: nearly all actives have a fitted effect of over 65% in size
# Target sequence (O75874 whole entry R132H, stated change not applied): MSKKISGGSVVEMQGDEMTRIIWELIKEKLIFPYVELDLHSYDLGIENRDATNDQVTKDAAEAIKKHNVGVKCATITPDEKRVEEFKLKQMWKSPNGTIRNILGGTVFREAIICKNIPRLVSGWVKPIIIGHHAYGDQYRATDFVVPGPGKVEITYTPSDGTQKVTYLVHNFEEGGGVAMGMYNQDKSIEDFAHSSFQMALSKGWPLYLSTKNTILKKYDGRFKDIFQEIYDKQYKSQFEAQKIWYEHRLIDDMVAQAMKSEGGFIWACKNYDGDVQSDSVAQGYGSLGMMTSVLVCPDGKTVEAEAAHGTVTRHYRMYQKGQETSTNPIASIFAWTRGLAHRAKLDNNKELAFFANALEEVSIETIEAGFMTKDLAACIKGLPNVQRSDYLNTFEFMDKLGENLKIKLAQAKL
#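 IDH1-R132H (0.5 ug/mL) preincubated 30 min with compound, then NADPH (0.016 mM) and alpha-KG (2 mM) added; 80 min at RT, pH 7.5. Remaining NADPH coupled via diaphorase/resazurin to fluorescence (540/590 nm); concentration-response curves normalized to no-enzyme control.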
# TGFb inhibitor: inhibitors of TGF-b signaling. HepG2 CAGA-GFP TGF-b/SMAD3 reporter, GFP fluorescence, 18 h; TGF-beta stimulated, 500 pg/mL final. Potency, µM (highest dose often 46.1 µM), most hits filed as inhibitors. 1.2% of 410,000 active. AID 588855; note: nearly all actives have a fitted effect of over 65% in size
#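 TGF-beta reporter screen: HEPG2 CAGA-GFP, 1% FBS, 500 pg/mL TGF-beta final, 18 h; per-cell GFP summed per well; curves fitted and categorized by class.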
# ATXN viability: cell viability loss in ATXN counter-screen | 0.49% of 400,000 active | S2 cells (HEK-293 line with an ATXN2-luciferase reporter) viability, CellTiter-Fluor protease fluorescence, 24 h | AID 651635 | Potency, µM (series often up to 56.7 µM), hits mostly cytotoxic; note: nearly all actives have a fitted effect of over 40% in size
# Hits are given with their value; - = inactive; ? = inconclusive; . = no result shown; ! = repeats disagree; [ ] = remark or other dose. Unless noted, calls come from the whole dose curve; as a rule, active = well fitted curve in the direction sought with a large enough effect; inconclusive = small, poorly fitted or top-dose-only effect, or another doubt; inactive = no such curve, though single readings can be large; an effect the other way counts as inactive or inconclusive.
SMILES,ATXN2 expr inh,HepG2 tox,LDHA block,IDH1 R132H inh,TGFb inhibitor,ATXN viability
COc1ccc(C(=O)c2c(C(F)(F)F)oc3c2C(=O)c2ccccc2C3=O)cc1OC,?,3.5µM,-,-,4µM,28µM
Cc1cc(C)c2nc(C)cc(N/N=C/c3ccc(O)cc3)c2c1,?,18µM,-,-,20µM,?
CSCC[C@H](NC(=O)Nc1ccc(Oc2ccccc2)cc1)C(=O)O,-,-,-,-,-,-
Cc1nc2c(C(=O)NCCc3ccc(Cl)cc3)c[nH]n2c(=O)c1Cc1ccc(Cl)cc1,.,11µM,-,-,?,.
S=C(Nc1ccccc1)Nc1nc2ccccc2n1CCOc1ccc(Cl)cc1,?,-,-,-,14µM,-
O=C(/C=C/c1ccccc1)NNC(=O)C1CC1,-,-,-,-,14µM,-
COc1cc(OC)c(/C=C/c2cc3ccccc3c[n+]2C)c(OC)c1,.,-,-,.,7.9µM,.
C(=C\c1ccc2ccccc2n1)/c1ccccc1,.,10µM!,-,-,?,-
OCC1OC(n2cnc3c(=S)nc[nH]c32)C(O)C1O (centres undefined),.,-,-,.,10µM!,.
COc1cc(C)c(Sc2cnc(NC(=O)c3ccc(CNC(C)C(C)(C)C)cc3)s2)cc1C(=O)N1CCN(C(C)=O)CC1 (centres undefined),8.6µM,.,.,.,.,.
CN(CC(=O)Nc1cccc(F)c1)C(=O)c1cc(-c2cccs2)nn1-c1ccccc1,-,-,-,-,-,-
COc1ccc(-c2nc(CSCC(=O)N3CCN(c4ccccc4F)CC3)c(C)o2)cc1,?,-,-,-,6.3µM,.
CC(C)c1ccc(-c2csc(NC(=O)COCc3nc4ccccc4c(=O)[nH]3)n2)cc1,.,.,-,.,.,.
COc1ccc2nc(C)cc(Nc3ccc(Cl)c(Cl)c3)c2c1,25.1µM,11.2µM,-,-,?,22.4µM
Cc1cnc(C=NNC(N)=S)c2cccc(N)c12,?,-,-,-,10µM,?
COc1ccc(/C=N/Nc2cc(N3CCCC3)nc(N3CCCC3)n2)cc1,14.1µM,-,-,-,?,28.2µM
COc1cccc(F)c1C(C[N+](=O)[O-])c1c(N)n(C)c(=O)n(C)c1=O (centres undefined),.,-,-,-,3.98µM,20µM
Cc1cc(C)n(-c2nc(NCCN(C)C)c3c4c(sc3n2)COC(C)(C)C4)n1,?,-,-,-,?,-
Cc1ccc(Cc2c(C3CCCCC3)nc3ccc(Br)cn23)cc1,-,-,-,.,?,?
COc1ccccc1Oc1coc2cc(OC(=O)N3CCOCC3)ccc2c1=O,-,-,-,-,-,?
CC(=O)c1cccc(Nc2nc(-c3ccccc3)nc3ccccc23)c1,-,-,-,-,-,.
COc1ccccc1CCNc1ncnc2sc(C(=O)N3CCCCC3)c(C)c12,.,.,.,.,.,-
COc1ccc(OCCN2CCC(C(=O)NC(c3ccc(F)cc3)c3ccc4ccccc4n3)CC2)cc1 (centres undefined),?,11µM,-,.,20µM,?
COc1ccc(OC)c(S(=O)(=O)N/N=C\c2c[nH]c3ccccc23)c1,-,-,-,-,-,-
COc1ccc(OC)c(/C=N\NC(=O)c2ccc(-c3ccccc3)cc2)c1,-,-,-,-,-,-
SMILES,ATXN2 expr inh,HepG2 tox,LDHA block,IDH1 R132H inh,TGFb inhibitor,ATXN viability
Oc1ccc(Br)cc1-c1nc2cnccn2c1NC1CCCC1,-,11µM,-,-,-,-
CC(=O)Nc1ccc2c(c1)CCc1ccccc1-2,-,-,-,-,-,-
CCc1ccc(S(=O)(=O)Nc2cccc(S(=O)(=O)N(CC)CC)c2)cc1,.,.,-,.,.,.
C=C(NC(=O)C(=C)NC(=O)c1csc(C2=NC3c4csc(n4)C4NC(=O)c5csc(n5)C(C(C)(O)C(C)O)NC(=O)C5CSC(=N5)/C(=C/C)NC(=O)C(C(C)O)NC(=O)c5csc(n5)C3(CC2)NC(=O)C(C)NC(=O)C(=C)NC(=O)C(=C)NC(=O)C(C(C)C)NC2C=Cc3c(C(C)O)cc(nc3C2O)C(=O)OC4C)n1)C(N)=O (centres undefined),?,-,-,-,8.9µM,2.7µM
COc1ccc(S(=O)(=O)N2CCC(c3nnc(-c4ccccc4C)o3)CC2)c(OC)c1,3.55µM,-,-,-,?,7.94µM
O=C(c1ccc([N+](=O)[O-])s1)N1CCN(c2cccc(Cl)c2)CC1,-,-,-,-,11µM,?
O=[N+]([O-])c1ccc(-n2nnnc2-c2ccccc2)c([N+](=O)[O-])c1,?,16µM,-,-,10µM,?
Cc1cccc(C)c1OCCn1c(CCNC(=O)C2CCCCC2)nc2ccccc21,.,-,-,-,13µM,.
O=S1(=O)CCOC[C@H](CC2CCCCC2)N1Cc1ccccc1F,-,-,-,-,?,?
CN1CCN(c2ccc(S(=O)(=O)N3CCCCC3)cc2NC(=O)Cc2c(F)cccc2Cl)CC1,-,-,-,-,-,-
Cc1cc(C(=O)c2ccccc2)cc(C)c1O,-,-,-,-,-,?
c1ccc(-c2nc(-c3ccccn3)nc(-c3ccccn3)n2)nc1,?,-,-,-,-,?
Cc1cc(N/N=C/c2ccc(O)cc2O)nc(-c2ccccc2O)n1,?,-,-,40µM,?,?
CCC1(c2ccccc2)ON(c2c(Br)cccc2Br)C1=O (centres undefined),22.4µM,-,-,-,?,?
O=C(NCCCc1nc2ccccc2n1Cc1ccccc1)C1CCCCC1,?,-,-,-,?,?
O=C(O)CCSc1nc2ccccc2s1,10µM,-,-,-,-,-
COc1ccc(C(=O)N[C@H](C(=O)OCn2nnc3ccccc3c2=O)C(C)C)cc1,-,-,-,-,-,-
CSc1ccc(NC(=O)CSc2nc3[nH]c(=O)cc(O)c3s2)cc1,.,-,-,-,-,-
CN(C(=O)Cc1csc(-c2ccccc2)n1)c1c(N)n(Cc2ccccc2)c(=O)[nH]c1=O,-,-,-,-,-,-
C=CCn1c(=O)/c(=C/c2ccc(Cl)cc2)s/c1=C(/C#N)c1nnc2n1CCCCC2,22µM,-,-,?,-,18µM
CC1(C)C(N(O)C(=O)Nc2ccc(Cl)cc2)N(c2ccc(Cl)cc2)C(=O)N1CC(=O)NN=CC=Cc1ccc([N+](=O)[O-])o1 (centres undefined),34µM,.,.,.,.,.
O=[N+]([O-])c1cc(C(F)(F)F)ccc1NCCCCNS(=O)(=O)c1ccc(Cl)cc1,?,10µM,-,-,?,?
